Reference: PubChem BioAssay (EPA / NIEHS)
The source made the active and inactive calls. How the source made its calls: active means hit-call score of the fitted dose curve at least 0.9, where 1 is the maximum; inactive means score below 0.9.

How the values were obtained:
[1] = ATG_E_Box_CIS: Attagene CIS-FACTORIAL HepG2 Assay for human Enhancer Box (E-box) (AID 2282936); conditions: HepG2 E-box cis-reporter transcription, actives raise or lower the signal
Outline: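 DMSO served as negative control and baseline for bidirectional fitting. Human hepatoma HepG2 cells, transiently transfected with cis-reporter constructs, were dosed 24 h; reporter mRNA read by RT-PCR and capillary electrophoresis.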

[2] = ATG_M_61_CIS: Attagene CIS-FACTORIAL HepG2 Assay for M61 Transcription Factor (Internal Marker) (AID 2282937); conditions: HepG2 Attagene CIS-FACTORIAL M61 internal marker reporter; actives raise or lower the signal
Outline: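 Fluorescence from labelled cDNA fragments, separated by capillary electrophoresis, quantifies reporter induction. HepG2 cells bearing transiently transfected cis-promoter MRTUs were incubated with test chemical for 24 h; DMSO defined baseline for gain/loss fitting.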

[3] = ATG_EGR_CIS: Attagene CIS-FACTORIAL HepG2 Assay for human Early Growth Response 1 (EGR1) (AID 2282938); conditions: HepG2 Attagene CIS-FACTORIAL EGR reporter mRNA; actives raise or lower the signal
Outline: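 Cell-based multiplex transcription assay: HepG2 carrying transfected cis-element reporter units, 24 h chemical treatment. Fluorescence from capillary electrophoresis of RT-PCR products gives mRNA levels; fitting is bidirectional relative to DMSO.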

[4] = ATG_M_19_CIS: Attagene CIS-FACTORIAL HepG2 Assay for M19 Transcription Factor (Internal Marker) (AID 2282939); conditions: HepG2 Attagene CIS-FACTORIAL M19 internal marker reporter; actives raise or lower the signal
Outline: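 HepG2 cells transiently transfected with cis-regulated multiplexed reporter units, dosed 24 h. Reporter mRNA quantified by RT-PCR and capillary electrophoresis; internal background marker fitted bidirectionally versus DMSO.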

[5] = ATG_Ets_CIS: Attagene CIS-FACTORIAL HepG2 Assay for human Erythroblast Transformation Specific (ETS) (AID 2282941); conditions: HepG2 ETS cis-reporter transcription, actives raise or lower the signal
Outline: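 HepG2 cells transfected with multiple cis-regulated reporter units measuring endogenous ETS-driven transcription, 24 h after dosing. Reporter mRNA quantified by RT-PCR with capillary electrophoresis; bidirectional fit relative to DMSO.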

[6] = target: Hepatocyte nuclear factor 3-beta (Homo sapiens) (UniProt Q9Y261); experiment: ATG_FoxA2_CIS: Attagene CIS-FACTORIAL HepG2 Assay for human Forkhead box A2 (FOXA2) (AID 2282942); conditions: HepG2 cis-reporter transcription factor activity, 24 h; actives raise or lower the signal
Hepatocyte nuclear factor 3-beta (Homo sapiens), sequence (Q9Y261 whole entry, looked up): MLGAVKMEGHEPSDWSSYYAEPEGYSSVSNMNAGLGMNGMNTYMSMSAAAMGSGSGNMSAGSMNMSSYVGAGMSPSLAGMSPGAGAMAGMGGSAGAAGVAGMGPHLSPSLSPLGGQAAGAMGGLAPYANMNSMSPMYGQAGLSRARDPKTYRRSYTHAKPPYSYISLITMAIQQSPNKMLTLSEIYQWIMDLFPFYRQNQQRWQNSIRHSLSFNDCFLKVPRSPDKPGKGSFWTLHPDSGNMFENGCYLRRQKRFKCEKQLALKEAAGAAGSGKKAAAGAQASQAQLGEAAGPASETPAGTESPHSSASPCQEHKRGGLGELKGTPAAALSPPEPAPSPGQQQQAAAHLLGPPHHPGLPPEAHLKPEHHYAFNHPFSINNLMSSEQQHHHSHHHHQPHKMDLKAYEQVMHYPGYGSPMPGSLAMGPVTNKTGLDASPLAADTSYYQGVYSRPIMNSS
Outline: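 In transiently transfected human HepG2 cells, promoter-driven reporter mRNA levels after 24 h chemical exposure are determined via RT-PCR with capillary electrophoresis. DMSO serves as baseline for bidirectional fitting.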

[7] = ATG_FoxO_CIS: Attagene CIS-FACTORIAL HepG2 Assay for human Forkhead box O (FoxO) (AID 2282943); conditions: HepG2 Attagene cis-reporter, FoxO element, mRNA; actives raise or lower the signal
Outline: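 Endogenous transcription factor activity read from multiplexed cis-promoter reporter transcripts in transiently transfected HepG2, 24 h after dosing. Reporter RNA measured via RT-PCR plus capillary electrophoresis of FAM-labeled products; gain or loss relative to DMSO.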

[8] = ATG_GATA_CIS: Attagene CIS-FACTORIAL HepG2 Assay for human GATA Binding Protein (AID 2282944); conditions: HepG2 GATA cis-element reporter, Attagene multiplex mRNA; actives raise or lower the signal
Outline: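 HepG2 cells transiently transfected with multiplexed cis-element reporter units measure endogenous GATA activity; after 24 h compound exposure, reporter mRNA quantified by RT-PCR and capillary electrophoresis. Changes fitted in both directions vs DMSO.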

[9] = ATG_GLI_CIS: Attagene CIS-FACTORIAL HepG2 Assay for human Zinc Finger Protein GLI1 (AID 2282945); conditions: HepG2, Attagene cis-factorial reporter mRNA, GLI element; actives raise or lower the signal
Outline: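 Bidirectional curve fits relative to DMSO, using reporter mRNA levels from RT-PCR plus capillary electrophoresis. Cells were HepG2 transiently carrying cis-regulated reporter constructs, harvested 24 h after dosing.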

[10] = target: Bile acid receptor (Homo sapiens) (UniProt Q96RI1); experiment: ATG_IR1_CIS: Attagene CIS-FACTORIAL HepG2 Assay for human Nuclear Receptor Subfamily 1 Group H Member 4 (NR1H4), IR1 submotif (AID 2282946); conditions: IR1 reporter transcription, actives raise or lower the signal
Bile acid receptor (Homo sapiens), sequence (Q96RI1 whole entry, looked up, the tested form may be a part): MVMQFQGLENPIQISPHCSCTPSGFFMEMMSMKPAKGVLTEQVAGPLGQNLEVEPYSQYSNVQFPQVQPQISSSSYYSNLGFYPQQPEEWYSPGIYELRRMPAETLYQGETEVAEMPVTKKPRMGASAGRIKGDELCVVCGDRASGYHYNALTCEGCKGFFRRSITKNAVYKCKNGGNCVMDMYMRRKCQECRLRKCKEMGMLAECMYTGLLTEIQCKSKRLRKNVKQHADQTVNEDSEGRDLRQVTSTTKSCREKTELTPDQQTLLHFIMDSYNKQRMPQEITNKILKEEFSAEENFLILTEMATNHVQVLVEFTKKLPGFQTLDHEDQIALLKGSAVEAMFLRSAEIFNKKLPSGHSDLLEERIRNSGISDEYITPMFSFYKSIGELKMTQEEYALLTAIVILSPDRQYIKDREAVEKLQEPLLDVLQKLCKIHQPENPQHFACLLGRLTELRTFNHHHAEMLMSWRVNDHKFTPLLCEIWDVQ
Outline: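 Cells (human HepG2) carry transiently transfected cis-promoter reporter transcription units. Compounds are incubated 24 h, total RNA is reverse-transcribed and amplified, and labelled fragments are resolved by capillary electrophoresis. Curves use DMSO as baseline.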

[11] = ATG_GRE_CIS: Attagene CIS-FACTORIAL HepG2 Assay for human Glucocorticoid Response Elements (GRE) (AID 2282947); conditions: HepG2 GRE cis-reporter, Attagene multiplex mRNA; actives raise or lower the signal
Outline: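 Assay uses human hepatoma HepG2 cells transfected with cis-promoter reporter units, exposed 24 h. mRNA from reporters detected by RT-PCR plus capillary electrophoresis; DMSO serves as negative control and baseline.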

[12] = ATG_ISRE_CIS: Attagene CIS-FACTORIAL HepG2 Assay for human Interferon Regulatory Factor 1 (IRF1) binding to an Interferon-Stimulated Response Element (ISRE) (AID 2282948); conditions: HepG2 ISRE cis-reporter (Attagene), mRNA transcription readout; actives raise or lower the signal
Outline: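 Transiently transfected HepG2 cells carrying cis-element reporter units, dosed 24 hours. Reporter mRNA quantified by RT-PCR, fluorescent primer extension, HpaI digestion and capillary electrophoresis. Bidirectional fitting relative to DMSO.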

[13] = ATG_M_32_CIS: Attagene CIS-FACTORIAL HepG2 Assay for M32 Transcription Factor (Internal Marker) (AID 2282949); conditions: HepG2 Attagene cis-factorial M32 reporter, mRNA; actives raise or lower the signal;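 further: background control marker of the multiplexed CIS panel rather than a real target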
Outline: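 Following 24 h chemical exposure of HepG2 cells transiently expressing cis-promoter reporter constructs, reporter transcript levels were determined by RT-PCR with fluorescent labelling and capillary electrophoresis, then fitted bidirectionally against DMSO.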

[14] = ATG_M_06_CIS: Attagene CIS-FACTORIAL HepG2 Assay for M06 Transcription Factor (Internal Marker) (AID 2282950); conditions: HepG2 Attagene CIS-FACTORIAL M06 internal marker reporter; actives raise or lower the signal
Outline: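 Internal background marker within multiplexed cis-reporter HepG2 system. Cells transiently transfected, dosed 24 h; reporter mRNA measured by RT-PCR, HpaI digestion and capillary electrophoresis. Bidirectional fit relative to DMSO.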

[15] = target: Hepatocyte nuclear factor 6 (Homo sapiens) (UniProt Q9UBC0); experiment: ATG_HNF6_CIS: Attagene CIS-FACTORIAL HepG2 Assay for human Hepatocyte Nuclear Factor 6 (HNF6) (AID 2282952); conditions: HepG2 Attagene cis-factorial HNF6 reporter transcription; actives raise or lower the signal
Hepatocyte nuclear factor 6 (Homo sapiens), sequence (Q9UBC0 whole entry, looked up, the tested form may be a part): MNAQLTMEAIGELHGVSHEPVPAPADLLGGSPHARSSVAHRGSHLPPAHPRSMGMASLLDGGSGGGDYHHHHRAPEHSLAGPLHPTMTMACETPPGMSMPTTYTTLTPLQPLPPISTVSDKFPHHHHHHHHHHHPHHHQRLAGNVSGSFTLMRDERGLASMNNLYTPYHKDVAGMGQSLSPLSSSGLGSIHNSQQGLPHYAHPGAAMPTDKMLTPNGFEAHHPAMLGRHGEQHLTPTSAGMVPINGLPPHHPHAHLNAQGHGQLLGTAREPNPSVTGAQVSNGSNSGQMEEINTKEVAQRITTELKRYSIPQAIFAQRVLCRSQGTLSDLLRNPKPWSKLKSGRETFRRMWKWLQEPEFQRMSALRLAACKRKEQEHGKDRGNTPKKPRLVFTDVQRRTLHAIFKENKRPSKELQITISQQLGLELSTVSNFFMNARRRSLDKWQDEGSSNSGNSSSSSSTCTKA
Outline: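 HepG2 cells transiently transfected with cis-element-driven multiplexed reporter units measuring endogenous transcription factor activity. After 24 h exposure, reporter mRNA quantified by RT-PCR, FAM-labelled fragments and capillary electrophoresis; bidirectional fitting versus DMSO.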

[16] = target: Heat shock factor protein 1 (Homo sapiens) (UniProt Q00613); experiment: ATG_HSE_CIS: Attagene CIS-FACTORIAL HepG2 Assay for human Heat Shock Transcription Factor 1 (HSE) (AID 2282953); conditions: HepG2 HSE cis-reporter, Attagene RNA transcription; actives raise or lower the signal
Heat shock factor protein 1 (Homo sapiens), sequence (Q00613 whole entry, looked up): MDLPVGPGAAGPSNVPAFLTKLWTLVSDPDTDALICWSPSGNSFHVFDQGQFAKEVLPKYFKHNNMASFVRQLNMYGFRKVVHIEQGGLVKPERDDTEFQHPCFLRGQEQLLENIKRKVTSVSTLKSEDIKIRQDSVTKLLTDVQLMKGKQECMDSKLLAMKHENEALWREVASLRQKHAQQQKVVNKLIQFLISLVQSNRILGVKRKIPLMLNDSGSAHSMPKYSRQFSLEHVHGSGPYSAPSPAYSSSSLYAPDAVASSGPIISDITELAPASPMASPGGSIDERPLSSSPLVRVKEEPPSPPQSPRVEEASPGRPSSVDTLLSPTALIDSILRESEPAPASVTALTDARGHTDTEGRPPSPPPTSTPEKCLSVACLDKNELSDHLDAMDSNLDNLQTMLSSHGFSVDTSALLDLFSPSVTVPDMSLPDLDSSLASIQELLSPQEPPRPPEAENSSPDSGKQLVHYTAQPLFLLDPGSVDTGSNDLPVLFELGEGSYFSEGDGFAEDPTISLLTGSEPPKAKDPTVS
Outline: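 HepG2 cells transfected with cis-promoter reporter units sensing endogenous transcription factor activity; reporter mRNA quantified 24 h post-dose by RT-PCR and capillary electrophoresis of 6-FAM-labelled products. Bidirectional fitting against DMSO.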

[17] = ATG_MRE_CIS: Attagene CIS-FACTORIAL HepG2 Assay for human Metal Responsive Element (MRE) (AID 2282954); conditions: HepG2 MRE cis-reporter transcription, Attagene multiplex; actives raise or lower the signal
Outline: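 After a 24 h chemical exposure, transiently transfected HepG2 cells yield RNA whose reporter sequences are amplified, FAM-labelled and sized by capillary electrophoresis. Curves are fitted bidirectionally relative to DMSO.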

[18] = ATG_PBREM_CIS: Attagene CIS-FACTORIAL HepG2 Assay for human Phenobarbital-responsive Enhancer Module (PBREM) (AID 2282955); conditions: HepG2 PBREM cis-reporter, Attagene multiplexed transcription; actives raise or lower the signal
Outline: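 After a 24 h incubation with test chemical, transfected HepG2 cells yield total RNA; reporter-specific RT-PCR products are fluorescently labelled, HpaI-digested and resolved by capillary electrophoresis against ROX size standards.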

[19] = ATG_ERE_CIS: Attagene CIS-FACTORIAL HepG2 Assay for Estrogen Response Element (ERE) (AID 2282940); conditions: HepG2 ERE cis-reporter, Attagene RNA transcript; actives raise or lower the signal
Outline: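 HepG2 cells transiently transfected with multiplexed cis-element reporter units, measuring endogenous transcription factor activity; ERE reporter mRNA quantified after 24 h exposure by RT-PCR, fluorescent labelling, HpaI digestion and capillary electrophoresis. Bidirectional change versus DMSO.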

Measured: outcome

CCOC(=O)CC(SP(=O)(OC)OC)C(=O)OCC (stereo not given)
inactive: [1] | [2] | [3] | [4] | [5] | [6] | [7] | [8] | [9] | [10] | [11] | [12] | [13] | [14] | [15] | [16] | [17] | [18]

CCCCOC(=O)[C@@H](C)Oc1ccc(Oc2ccc(C#N)cc2F)cc1
inactive: [1] | [2] | [3] | [4] | [19] | [5] | [6] | [7] | [8] | [9] | [11] | [13] | [14] | [15] | [16] | [17] | [18]

CC(Oc1cccc(Cl)c1)C(=O)O (stereo not given)
inactive: [1] | [2] | [3] | [4] | [5] | [6] | [7] | [8] | [9] | [10] | [11] | [12] | [13] | [14] | [15] | [16] | [17] | [18]

Cc1ccn2nc(S(=O)(=O)Nc3c(F)cccc3F)nc2n1
inactive: [1] | [2] | [3] | [4] | [5] | [6] | [7] | [8] | [9] | [10] | [12] | [13] | [14] | [15] | [16] | [17] | [18]
